Among all 5,500 compounds or so, about 2,000 (36%) were called active. Not shown: some 18% with an inconclusive outcome. No stated cut-off is given here; in the data, active means normalized growth mostly below about 0.91 (no sharp cut-off); inconclusive means no clear call, values can overlap the other calls; inactive means mostly above about 0.92. The list shows a part of the results.
Experiment: chemical genetic growth profiling, strain panel (AID 1159580);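 further: tested at 20 µM; growth read once vehicle control cultures reached saturation at 30 °C; 1 = growth at the plate median or of vehicle wells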
Details: growth OD

Measured: normalized growth

CCOP(=S)(OCC)SCSCC
inactive: S. cerevisiae deletion strains, locus YAL013W, strain DEP1, stronger effect = lower value 1 | S. cerevisiae deletion strains, locus YBR021W, strain FUR4, stronger effect = lower value 0.979 | S. cerevisiae deletion strains, locus YBR229C, strain ROT2, stronger effect = lower value 1 | S. cerevisiae deletion strains, locus YCL029C, strain bik1, stronger effect = lower value 1 | S. cerevisiae deletion strains, locus YDL035C, strain GPR1, stronger effect = lower value 0.986 | S. cerevisiae deletion strains, locus YDL074C, strain BRE1, stronger effect = lower value 0.963 | S. cerevisiae deletion strains, locus YDL101C, strain DUN1, stronger effect = lower value 1 | S. cerevisiae deletion strains, locus YDL134C, strain PPH21, stronger effect = lower value 0.998 | S. cerevisiae deletion strains, locus YDL185W, strain tfp1, stronger effect = lower value 1.01 | S. cerevisiae deletion strains, locus YDL192W, strain arf1, stronger effect = lower value 1 | S. cerevisiae deletion strains, locus YDR101C, strain arx1, stronger effect = lower value 0.993 | S. cerevisiae deletion strains, locus YDR150W, strain NUM1, stronger effect = lower value 0.994 | S. cerevisiae deletion strains, locus YDR162C, strain NBP2, stronger effect = lower value 0.969 | S. cerevisiae deletion strains, locus YDR318W, strain mcm21, stronger effect = lower value 1.01 | S. cerevisiae deletion strains, locus YDR388W, stronger effect = lower value 1 | S. cerevisiae deletion strains, locus YDR502C, strain sam2, stronger effect = lower value 1 | S. cerevisiae deletion strains, locus YEL061C, strain CIN8, stronger effect = lower value 1.01 | S. cerevisiae deletion strains, locus YER110C, stronger effect = lower value 1 | S. cerevisiae deletion strains, locus YER155C, strain BEM2, stronger effect = lower value 1 | S. cerevisiae deletion strains, locus YER167W, strain BCK2, stronger effect = lower value 1 | S. cerevisiae deletion strains, locus YGL078C, strain dbp3, stronger effect = lower value 1 | S. cerevisiae deletion strains, locus YGL086W, strain mad1, stronger effect = lower value 0.998 | S. cerevisiae deletion strains, locus YGL248W, strain PDE1, stronger effect = lower value 1 | S. cerevisiae deletion strains, locus YGR078C, strain PAC10, stronger effect = lower value 0.99 | S. cerevisiae deletion strains, locus YGR135W, strain pre9, stronger effect = lower value 1.01 | S. cerevisiae deletion strains, locus YGR229C, strain SMI1, stronger effect = lower value 0.998 | S. cerevisiae deletion strains, locus YGR252W, strain gcn5, stronger effect = lower value 0.993 | S. cerevisiae deletion strains, locus YHR030C, strain SLT2, stronger effect = lower value 1 | S. cerevisiae deletion strains, locus YHR079C, strain IRE1 (second series), stronger effect = lower value 1.01 | S. cerevisiae deletion strains, locus YHR094C, strain hxt1, stronger effect = lower value 0.997 | S. cerevisiae deletion strains, locus YHR129C, strain ARP1, stronger effect = lower value 1.01 | S. cerevisiae deletion strains, locus YHR200W, strain rpn10, stronger effect = lower value 1.01 | S. cerevisiae deletion strains, locus YIL066C, strain RNR3, stronger effect = lower value 1.01 | S. cerevisiae deletion strains, locus YIL073C, strain SPO22, stronger effect = lower value 1.06 | S. cerevisiae deletion strains, locus YIL125W, strain kgd1, stronger effect = lower value 1 | S. cerevisiae deletion strains, locus YIR030C, strain dcg1, stronger effect = lower value 1.01 | S. cerevisiae deletion strains, locus YJL095W, strain BCK1, stronger effect = lower value 0.993 | S. cerevisiae deletion strains, locus YJL134W, strain LCB3, stronger effect = lower value 1 | S. cerevisiae deletion strains, locus YJL168C, strain set2, stronger effect = lower value 1.01 | S. cerevisiae deletion strains, locus YJL187C, strain SWE1 (second series), stronger effect = lower value 1.01 | S. cerevisiae deletion strains, locus YJR043C, strain POL32, stronger effect = lower value 1.01 | S. cerevisiae deletion strains, locus YJR075W, strain HOC1, stronger effect = lower value 1 | S. cerevisiae deletion strains, locus YKL009W, strain mrt4, stronger effect = lower value 1.01 | S. cerevisiae deletion strains, locus YKL068W, stronger effect = lower value 1.01 | S. cerevisiae deletion strains, locus YKL085W, strain MDH1 (second series), stronger effect = lower value 1 | S. cerevisiae deletion strains, locus YKL085W, strain MDH1, stronger effect = lower value 1 | S. cerevisiae deletion strains, locus YKL190W, strain CNB1, stronger effect = lower value 1.01 | S. cerevisiae deletion strains, locus YKR001C, strain vps1, stronger effect = lower value 0.998 | S. cerevisiae deletion strains, locus YLR039C, strain RIC1, stronger effect = lower value 1.01 | S. cerevisiae deletion strains, locus YLR058C, strain SHM2, stronger effect = lower value 1.01 | S. cerevisiae deletion strains, locus YLR102C, strain apc9, stronger effect = lower value 1.02 | S. cerevisiae deletion strains, locus YLR262C, strain YPT6, stronger effect = lower value 0.953 | S. cerevisiae deletion strains, locus YLR268W, strain sec22, stronger effect = lower value 0.991 | S. cerevisiae deletion strains, locus YLR330W, strain CHS5, stronger effect = lower value 0.999 | S. cerevisiae deletion strains, locus YLR342W, strain FKS1 (second series), stronger effect = lower value 1.03 | S. cerevisiae deletion strains, locus YLR371W, strain rom2, stronger effect = lower value 1.02 | S. cerevisiae deletion strains, locus YLR418C, strain cdc73, stronger effect = lower value 0.943 | S. cerevisiae deletion strains, locus YML016C, strain PPZ1, stronger effect = lower value 1 | S. cerevisiae deletion strains, locus YML032C, strain rad52, stronger effect = lower value 1 | S. cerevisiae deletion strains, locus YML124C, strain tub3, stronger effect = lower value 1.01 | S. cerevisiae deletion strains, locus YMR078C, strain ctf18, stronger effect = lower value 1 | S. cerevisiae deletion strains, locus YMR223W, strain ubp8, stronger effect = lower value 1.01 | S. cerevisiae deletion strains, locus YMR263W, strain SAP30, stronger effect = lower value 0.952 | S. cerevisiae deletion strains, locus YMR307W, strain GAS1, stronger effect = lower value 1.02 | S. cerevisiae deletion strains, locus YNL067W, strain RPL9B, stronger effect = lower value 0.988 | S. cerevisiae deletion strains, locus YNL128W, strain TEP1, stronger effect = lower value 1 | S. cerevisiae deletion strains, locus YNL153C, strain GIM3, stronger effect = lower value 1 | S. cerevisiae deletion strains, locus YNL233W, strain BNI4, stronger effect = lower value 1 | S. cerevisiae deletion strains, locus YNL250W, strain rad50, stronger effect = lower value 1.01 | S. cerevisiae deletion strains, locus YNL271C, strain bni1, stronger effect = lower value 1 | S. cerevisiae deletion strains, locus YNL298W, strain CLA4, stronger effect = lower value 1.02 | S. cerevisiae deletion strains, locus YNL307C, strain MCK1, stronger effect = lower value 1 | S. cerevisiae deletion strains, locus YNL322C, strain KRE1, stronger effect = lower value 1.01 | S. cerevisiae deletion strains, locus YNR052C, strain pop2, stronger effect = lower value 1.01 | S. cerevisiae deletion strains, locus YOL006C, strain TOP1, stronger effect = lower value 0.985 | S. cerevisiae deletion strains, locus YOL012C, strain htz1 0.793 | S. cerevisiae deletion strains, locus YOL147C, strain pex11, stronger effect = lower value 1 | S. cerevisiae deletion strains, locus YOR061W, strain CKA2, stronger effect = lower value 0.994 | S. cerevisiae deletion strains, locus YOR069W, strain VPS5, stronger effect = lower value 1 | S. cerevisiae deletion strains, locus YOR136W, strain idh2, stronger effect = lower value 1 | S. cerevisiae deletion strains, locus YOR144C, strain elg1, stronger effect = lower value 0.996 | S. cerevisiae deletion strains, locus YOR184W, strain ser1, stronger effect = lower value 1.01 | S. cerevisiae deletion strains, locus YOR316C, strain cot1, stronger effect = lower value 1 | S. cerevisiae deletion strains, locus YPL055C, strain LGE1, stronger effect = lower value 0.974 | S. cerevisiae deletion strains, locus YPL241C, strain CIN2, stronger effect = lower value 0.998 | S. cerevisiae deletion strains, locus YPR119W, strain clb2, stronger effect = lower value 0.997 | S. cerevisiae deletion strains, locus YPR141C, strain kar3, stronger effect = lower value 1.01 | S. cerevisiae deletion strains, locus YPR163C, strain tif3, stronger effect = lower value 1.01 | S. cerevisiae deletion strains, locus YPR167C, strain met16, stronger effect = lower value 1.01 | S. cerevisiae deletion strains, strain wtn01, stronger effect = lower value 1.01 | S. cerevisiae strains, strain wild type, stronger effect = lower value 1.01
